Values joined by “and” are separate entries in the source; they are usually repeats but may differ in a detail not shown here. Equal entries are not always repeated. Results filed as inconclusive are left out. Entries that show only a call come without a potency. Some structures have more than one record in an assay (separate samples or runs), and their calls can disagree. Active and inactive are the calls of the source. Unless noted, the call rests on the fitted dose curve; in most records, active means well fitted curve in the direction sought with a large enough effect in the repeat runs; inconclusive means weak or mixed curves; inactive means no such curve, though single readings can be large; an effect the other way counts as inactive or inconclusive.
How the values were obtained:
[1] = qHTS assay for small molecule agonists of the p53 signaling pathway (AID 651631; calls by dose curve; further: nearly all actives have a fitted effect of over 15% in size; further: potency means the concentration at half of the fitted maximal effect)
Outline: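 We treat p53RE-bla HCT-116 cells with compounds for 16 h at 37 °C, add LiveBLAzer B/G FRET substrate for 2 h at room temperature, and measure fluorescence intensity.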

[2] = qHTS assay for small molecules that induce genotoxicity in human embryonic kidney cells expressing luciferase-tagged ATAD5 (AID 651632); further: nearly all actives have a fitted effect of over 15% in size
Outline: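 HEK293T cells carrying a luciferase reporter tagged to ATAD5 were exposed to compound or DMSO vehicle for 16 hr at 37C, 5% CO2. Amplite was added, and after 30 min at room temperature luciferase activity was read as a marker of ATAD5 induction.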

[3] = qHTS assay for small molecule agonists of the p53 signaling pathway - cell viability (AID 651633; calls by dose curve; further: nearly all actives have a fitted effect of over 30% in size; further: potency means the concentration at half of the fitted maximal effect;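 on activity change, negative = cytotoxicity: p53RE-bla HCT reporter cells with a stable beta-lactamase p53 reporter; series mostly up to about 83 µM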)
Outline: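 Viability counter-read: CellTiter-Glo luminescence (30 min, room temperature) in the same p53RE-bla plates. These plates had been exposed to compounds for 16 h at 37 C.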

[4] = qHTS assay for small molecules that induce genotoxicity in human embryonic kidney cells expressing luciferase-tagged ATAD5 - cell viability (AID 651634; calls by dose curve; further: nearly all actives have a fitted effect of over 25% in size; further: potency means the concentration at half of the fitted maximal effect)
Outline: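 HEK293T cells expressing luciferase-tagged ATAD5 were exposed to compound or DMSO for 15.5 hr at 37C, 5% CO2. Viability was then read as live-cell protease activity by CellTiter-Fluor fluorescence after 30 min at 37C.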

[5] = qHTS assay for small molecule disruptors of the mitochondrial membrane potential - cell viability (AID 720634; calls by dose curve;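 further: human HepG2 liver cancer cells; series mostly up to about 83 µM; nearly all actives have a fitted effect of over 20% in size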)
Outline: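 HepG2 cells seeded overnight at 37 C, then exposed to compound or DMSO for 1 hr at 37 C, 5% CO2. m-MPI dye added, then CellTiter-Glo for 30 min at room temperature; viability read as ATP luminescence.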

[6] = qHTS assay for small molecule disruptors of the mitochondrial membrane potential (AID 720635); further: potency means the concentration at half of the fitted maximal effect
Outline: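 Mitochondrial membrane potential tracked with Mito-MPS dye, red aggregates (ex 540/em 590 nm) against green monomers (ex 490/em 535 nm). Compound treatment 1 hr at 37C, dye 30 min in HepG2.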

[7] = qHTS assay to test for compound auto fluorescence at 590 nm (red) in HepG2 cells (AID 720674)
Outline: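 Red autofluorescence (Ex/Em 540/590 nm, Rose Bengal sodium equivalents) was measured in HepG2 cells, 2,000 per well in MEM plus 10% FBS, plated overnight at 37 C. Readings were taken 1 hr after adding 23 nL compound or DMSO, at 37 C and 5% CO2.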

[8] = qHTS assay to test for compound auto fluorescence at 535 nm (green) in HepG2 cells (AID 720675)
[9] = qHTS assay to test for compound auto fluorescence at 460 nm (blue) in HEK293 cells (AID 720678)
Outline: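 After cell attachment (4-5 hr, 37C), compounds were pinned onto HEK293 monolayers in 10% dialyzed FBS medium. The blue channel (405/460 nm) was read following overnight culture. Equivalency was calculated against triamterene.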

[10] = qHTS assay to test for compound auto fluorescence at 590 nm (red) in HEK293 cells (AID 720679)
Outline: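 Plates of HEK293 cells (10% dialyzed FBS) are treated with 23 nL compound or DMSO vehicle after a 4-5 hr attachment period, incubated overnight at 37C, and read for red fluorescence at 540/590nm.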

Structure (SMILES) | Potency [1] | Potency [2] | Potency [3] | Potency [4] | Potency [5] | Potency [6] | outcome [7] | outcome [8] | Potency [9] | outcome [10] | activity change, negative = cytotoxicity [3] | ratio activity, negative = MMP loss [6]
Cc1cc(C)cc(O)c1 | inactive | inactive | inactive | inactive | inactive | inactive | inactive | inactive | inactive | inactive | – | –
COc1ccccc1[N+](=O)[O-] | inactive | inactive | inactive | inactive | inactive | inactive | inactive | inactive | inactive | inactive | – | –
COC(=O)OC | inactive | inactive | inactive | inactive | inactive | inactive | inactive | inactive | inactive | inactive | – | –
O=c1c(O)c(-c2ccc(O)c(O)c2)oc2cc(O)cc(O)c12 | 49 µM (active) | inactive | inactive | 54.5 µM (active) | inactive | – | inactive | inactive | inactive | inactive | – | –
CC(C)c1ccc(C(C)C)cc1 | inactive | inactive | inactive | inactive | inactive | inactive | inactive | inactive | inactive | inactive | – | –
COc1ccc(N)c(OC)c1 | inactive | inactive | inactive | inactive | inactive | 54.5 µM (active) | inactive | inactive | inactive | inactive | – | –
CC1(C)[C@@H](O[C@H]2O[C@H](C(=O)O)[C@@H](O)[C@H](O)[C@H]2O[C@@H]2O[C@H](C(=O)O)[C@@H](O)[C@H](O)[C@H]2O)CC[C@]2(C)[C@H]3C(=O)C=C4[C@@H]5C[C@@](C)(C(=O)O)CC[C@]5(C)CC[C@@]4(C)[C@]3(C)CC[C@@H]12 | inactive | inactive | inactive | inactive | inactive | inactive | inactive | inactive | inactive | inactive | – | –
CC(C)=CCC/C(C)=C/C=O | inactive | inactive | inactive | inactive | inactive | inactive | inactive | inactive | inactive | inactive | – | –
CC(=O)OC(C)(C)C1CC=C(C)CC1 (stereo not drawn) | inactive | inactive | inactive | inactive | inactive | inactive | inactive | inactive | inactive | inactive | – | –
O=C(Cl)c1ccc(C(=O)Cl)cc1 | inactive | inactive | inactive | inactive | inactive | inactive | inactive | inactive | inactive | inactive | – | –
Cc1ccc(Cl)cc1 | inactive | inactive | inactive | inactive | inactive | inactive | inactive | inactive | inactive | inactive | – | –
Cc1ccccc1C=O | inactive | inactive | inactive | inactive | inactive | inactive | inactive | inactive | inactive | inactive | – | –
CCCCCCCCO | inactive | inactive | inactive | inactive | inactive | inactive | inactive | inactive | inactive | inactive | – | –
CC(=O)OCc1ccc2c(c1)OCO2 | inactive | inactive | inactive | inactive | inactive | inactive | inactive | inactive | inactive | inactive | – | –
NC(=O)NC(N)=O | inactive | inactive | inactive | inactive | inactive | inactive | inactive | inactive | inactive | inactive | – | –
CC(=O)OCCC(C)C | inactive | inactive | inactive | inactive | inactive | inactive | inactive | inactive | inactive | inactive | – | –
CCCCCCCCC(=O)O | inactive | inactive | inactive | inactive | inactive | inactive | inactive | inactive | inactive | inactive | – | –
COC(=O)CCCCC(=O)OC | inactive | inactive | inactive | inactive | inactive | inactive | inactive | inactive | inactive | inactive | – | –
CCOC(=O)CC(=O)OCC | inactive | inactive | inactive | inactive | inactive | inactive | inactive | inactive | inactive | inactive | – | –
CCCCCC(C)=O | inactive | inactive | inactive | inactive | inactive | inactive | inactive | inactive | inactive | inactive | – | –
Cc1ccc(C)c(S(=O)(=O)O)c1 | inactive | inactive | inactive | inactive | inactive | inactive | inactive | inactive | inactive | inactive | – | –
CC(=O)Nc1ccc(CC(=O)O)cc1 | inactive | inactive | inactive | inactive | inactive | inactive | inactive | inactive | inactive | inactive | – | –
O=C(O)Cc1c[nH]c2ccccc12 | inactive | inactive | inactive | inactive | inactive | inactive | inactive | inactive | inactive | inactive | – | –
CCCOC(=O)NCCCN(C)C | inactive | inactive | inactive | inactive | inactive | inactive | inactive | inactive | inactive | inactive | – | –
CCCCCCCC(=O)O | inactive | inactive | inactive | inactive | inactive | inactive | inactive | inactive | inactive | inactive | – | –
c1cnc2c(c1)ccc1cccnc12 | 30.9 µM (active) and 24.3 µM (active) | inactive | inactive | 6.92 µM (active) and 3.86 µM (active) and 7.7 µM (active) | inactive | 30.6 µM (active) | inactive | inactive | inactive | inactive | – | –

Structure (SMILES) | Potency [1] | Potency [2] | Potency [3] | Potency [4] | Potency [5] | Potency [6] | outcome [7] | outcome [8] | Potency [9] | outcome [10] | activity change, negative = cytotoxicity [3] | ratio activity, negative = MMP loss [6]
OB(O)O | inactive | inactive | inactive | inactive | inactive | inactive | inactive | inactive | inactive | inactive | – | –
CN=C(NC#N)NCCSCc1nc[nH]c1C | – | inactive | – | inactive | inactive | inactive | inactive | inactive | inactive | inactive | – | –
O=C1CCCCCCCCCCC1 | – | inactive | inactive | inactive | inactive | inactive | inactive | inactive | inactive | inactive | – | –
COc1ccc2cc3[n+](cc2c1OC)CCc1cc2c(cc1-3)OCO2 | 61.6 µM (active) | inactive | inactive and 30.9 µM (active) | – | inactive | 1.68 µM (active) and 870 nM (active) | inactive | inactive | inactive | inactive | – | –
C=C1C[C@]23C[C@@]1(O)CC[C@H]2[C@@]12C=C[C@H](O)[C@@](C)(C(=O)O1)[C@H]2[C@@H]3C(=O)O | – | inactive | inactive | inactive | inactive | inactive | inactive | inactive | inactive | inactive | – | –
OCC(CO)(CO)CO | – | inactive | inactive | inactive | inactive | inactive | inactive | inactive | inactive | inactive | – | –
OCC(O)CS (stereo not drawn) | inactive | inactive | inactive | inactive | inactive | – | inactive | inactive | inactive | inactive | – | –
COc1c(Cl)ccc(Cl)c1C(=O)O | – | inactive | inactive | inactive | inactive | inactive | inactive | inactive | inactive | inactive | – | –
C1CCCNCC1 | – | inactive | inactive | inactive | inactive | inactive | inactive | inactive | inactive | inactive | – | –
CCCCCCCCCCCC(=O)N(C)CC(=O)O | – | inactive | – | inactive | inactive | – | inactive | inactive | inactive | inactive | 23.9% [at 8.08 µM] (inactive) | 7.77% [at 8.08 µM] (inactive)
CCCOCC(C)O (stereo not drawn) | – | inactive | inactive | inactive | inactive | 54.5 µM (active) and inactive | inactive | inactive | inactive | inactive | – | –
OC1CCCCC1 | inactive | inactive | inactive | inactive | – | – | inactive | inactive | inactive | inactive | – | –
CCN(CC)CCNC(=O)c1ccc(N)cc1 | – | inactive | inactive | inactive | inactive | 13.3 µM (active) | inactive | inactive | inactive | inactive | – | –
N#CCC(=O)O | inactive | inactive | inactive | inactive | – | – | inactive | inactive | inactive | inactive | – | –
C=C(C)CC(C)(C)C | inactive | inactive | inactive | inactive | inactive | – | inactive | inactive | inactive | inactive | – | –
C=CC(=O)NCOCCCC | – | inactive | inactive | inactive | inactive | inactive | inactive | inactive | inactive | inactive | – | –
CC(CN1c2ccccc2Sc2ccccc21)N(C)C (stereo not drawn) | – | inactive | inactive | inactive | inactive | – | inactive | inactive | inactive | inactive | – | –
CC(COCC(C)OC(=O)c1ccccc1)OC(=O)c1ccccc1 (stereo not drawn) | – | inactive | inactive | inactive | inactive | inactive | inactive | inactive | inactive | inactive | – | –
Cc1cccc(C)c1[N+](=O)[O-] | – | – | inactive | inactive | inactive | inactive | inactive | inactive | inactive | inactive | – | –
CC(C=O)Cc1ccc(C(C)(C)C)cc1 (stereo not drawn) | – | inactive | inactive | inactive | inactive | 61.1 µM (active) | inactive | inactive | inactive | inactive | – | –
CC(=O)OC/C=C(\C)CCC=C(C)C | inactive | inactive | inactive | inactive | inactive | – | inactive | inactive | inactive | inactive | – | –
O=c1n(CCCN2CCN(c3cccc(Cl)c3)CC2)nc2ccccn12 | inactive | – | inactive | inactive | inactive | inactive | inactive | inactive | inactive | inactive | – | –
COC(=O)/C=C\C(=O)OC | inactive | inactive | inactive | inactive | inactive | – | inactive | inactive | inactive | inactive | – | –
Nc1cccc(N)n1 | – | inactive | – | inactive | inactive | 14.8 µM (active) and 48.6 µM (active) | inactive | inactive | inactive | inactive | – | –
O=C1O[C@H]([C@H](O)CO)C(O)=C1O | inactive | inactive | – | inactive | inactive | inactive | inactive | inactive | inactive | inactive | – | –
CO[Si](CCCNCCN)(OC)OC | – | inactive | inactive | inactive | inactive | inactive | inactive | inactive | inactive | inactive | – | –

Source: PubChem BioAssay (Tox21)
